Source: PubChem BioAssay (Johns Hopkins Ion Channel Center)
Shown are actives, neighbours in structure and some others; about 1.6% of the full set was active somewhere.
KCNQ2 block: blocks the rat KCNQ2 potassium channel | O88943 | CHO-K1 KCNQ2, FluxOR thallium flux, 20 min; active compounds read low | B-score at 10 µM | hit rate 1.1% among 310,000;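 active = fluorescence ratio B-score at most minus 3 library SDs, with starting brightness B-score within 2 library SDs, cut at about -5.5 in these data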
KCNQ2 pot: KCNQ2 (rat) channel potentiation | hit rate 0.54% among 310,000 | O88943 | B-score at 10 µM | CHO-K1 KCNQ2, FluxOR thallium flux fluorescence; active compounds read high;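 active = fluorescence ratio B-score at least 3 SD of library B-scores, with initial fluorescence B-score within 3 of them, cut at about 5.3 in these data; same plate scores as AID 2156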;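 also: B-score of peak minus minimum over baseline fluorescence ratio after K+ and Tl+ stimulus; positive B-score means potentiation of KCNQ2 with more thallium influx and brighter signal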
Kir21 confirm: confirmation of mouse Kir2.1 potassium channel inhibitors; shares compounds with KCNQ2 pot; Kir2.1-expressing cells, FluxOR thallium flux fluorescence; active compounds read low; Tl flux remaining, % of negative control (active compounds read low), % at 10 µM; hit rate 41% among 2,300; AID 2032;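 active = Primary-screen hit whose thallium flux fell at least 3 control SD below untreated wells in both duplicates, with normal baseline fluorescence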;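 also: 0% = blank wells without stimulus and 100% = stimulated no-compound controls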
Target sequence (P35561 whole entry, looked up): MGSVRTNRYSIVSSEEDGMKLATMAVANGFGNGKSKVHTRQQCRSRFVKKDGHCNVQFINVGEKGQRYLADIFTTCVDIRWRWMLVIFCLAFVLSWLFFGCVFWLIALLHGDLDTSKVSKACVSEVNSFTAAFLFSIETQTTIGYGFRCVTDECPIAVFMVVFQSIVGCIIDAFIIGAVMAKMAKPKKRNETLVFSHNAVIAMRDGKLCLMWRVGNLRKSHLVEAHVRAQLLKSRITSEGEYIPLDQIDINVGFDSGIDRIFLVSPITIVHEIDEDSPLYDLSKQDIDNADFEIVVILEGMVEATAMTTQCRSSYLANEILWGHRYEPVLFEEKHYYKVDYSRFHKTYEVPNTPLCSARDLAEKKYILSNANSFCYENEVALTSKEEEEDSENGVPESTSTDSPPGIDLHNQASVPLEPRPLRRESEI
HEK293 ctr: alters thallium flux in parental HEK293 cells, Kir2.1 counter-screen; hit rate 19% among 2,300; FluxOR signal as % of negative control (100 = no effect), % at 10 µM; shares compounds with KCNQ2 pot; FluxOR thallium flux fluorescence; 0% = unstimulated blank wells;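 active = dye signal at least 3 control SD above or below untreated wells in both duplicates, raw fluorescence within 3, either direction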;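 also: percent is based on the flux ratio of peak minus minimum fluorescence over baseline F0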
CHO-K1 ctr: counter-screen for KCNQ2 potentiators: effect in parental CHO-K1 cells; FluxOR thallium flux fluorescence; zero = vehicle mean+3SD, 100% = vehicle-minus-blank window; AID 2282; hit rate 43% among 1,200; shares compounds with KCNQ2 pot; activity increase over 3SD of controls, % at 10 µM;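 active = signal rise of at least 3 SD above the untreated control mean, in both duplicate wells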;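 also: counter screen of KCNQ2 potentiator hits so any rise reflects channel-independent effects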
KCNQ1 sel pot: human KCNQ1 counter-target activity of KCNQ2 potentiators; shares compounds with KCNQ2 pot; CHO KCNQ1 stable, FluxOR thallium flux fluorescence; beyond 3SD, as % of vehicle-control signal; activation over 3SD threshold, % at 10 µM; hit rate 28% among 1,200; AID 2283;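 active = fluorescence ratio rise of at least 3 SD of vehicle wells above their mean, in both replicate wells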;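 also: 0% = vehicle mean plus 3 SD and 100% = vehicle minus unstimulated blank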
KCNQ2 pot confirm: rat KCNQ2 channel potentiator confirmation; potentiation, less the hit threshold, % at 10 µM; CHO-KCNQ2 cells, FluxOR thallium flux fluorescence; hit rate 68% among 1,200; shares compounds with KCNQ2 pot;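 active = fluorescence ratio rising 3 SD or more over the vehicle control mean in both replicates, plus primary screen hit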;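 also: peak minus minimum thallium fluorescence divided by baseline after K/Tl stimulus; 0% = vehicle mean plus 3 SD and 100% = vehicle minus unstimulated blank difference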
Kir21 spec: mouse Kir2.1 off-target activity of KCNQ2 potentiators; hit rate 2% among 1,200; HEK293 Kir2.1, FluxOR thallium flux fluorescence; activity over 3SD threshold, % at 10 µM; shares compounds with KCNQ2 pot;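 active = fluorescence ratio rise of at least 3 SD above the vehicle-control mean, seen in both replicates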;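 also: 0% = vehicle mean plus 3 SD and 100% = vehicle minus no-stimulus blank window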
* marks the source's active call; other numbers are inactive results.

CN(C)CCN1C(=O)c2oc3ccccc3c(=O)c2C1c1cccc(Br)c1 (configuration not stated) was read as KCNQ2 block inactive.
Cc1cc(Cl)ccc1N(CC(=O)NCc1ccccc1)S(C)(=O)=O was read as KCNQ2 block inactive.
Screening CCN(C(=O)CSc1nnc(-c2ccncc2)n1Cc1ccccc1)C1CCS(=O)(=O)C1 (configuration not stated) returned KCNQ2 block inactive.
`CCN1CCN(C(=S)Nc2ccc3nc4n(c(=O)c3c2)CCCCC4)CC1` gave KCNQ2 block inactive.
`CC(C)=CCC/C(C)=C/CC(C)(C)CNCCN1CCNCC1` gave KCNQ2 block inactive, Kir21 confirm inactive and HEK293 ctr inactive.
Screening O=C1C(Cl)=C(N2CCC(C(=O)O)CC2)C(=O)c2ccccc21 returned KCNQ2 block inactive.
CCCCN(C(=O)c1ccc(S(=O)(=O)N2CCC(C)CC2)cc1)C1CCS(=O)(=O)C1 (configuration not stated) was read as KCNQ2 block inactive and KCNQ2 pot 0.34.
Cc1onc(-c2c(F)cccc2Cl)c1C(=O)OCC(=O)c1c[nH]c2ccccc12 was read as KCNQ2 block inactive, KCNQ2 pot 6.42*, Kir21 confirm inactive, HEK293 ctr inactive, CHO-K1 ctr -4.6, KCNQ1 sel pot -9.6, KCNQ2 pot confirm -1.3 and Kir21 spec -20.9.
For Cn1cnc([N+](=O)[O-])c1S(=O)(=O)c1ccc(Cl)cc1 the results were KCNQ2 block inactive, Kir21 confirm 69.5%* and HEK293 ctr 68.0%*.
For N#Cc1ccc(CSc2nnc(Cc3cccs3)n2Cc2ccco2)cc1 the results were KCNQ2 block inactive, Kir21 confirm 53.0%* and HEK293 ctr inactive.
For CCCCCCN1C=CC=C/C1=C\C=C(C#N)C#N the results were KCNQ2 block inactive.
`CC(C(=O)NC1CCCC1)N(C(=O)Cn1nnc(-c2ccc(F)cc2)n1)c1ccccc1F` (configuration not stated) gave KCNQ2 block inactive.
Screening Cc1ccc(S(=O)(=O)CCCS(=O)(=O)c2ccc(C)cc2)cc1 returned KCNQ2 block inactive, Kir21 confirm 67.0%* and HEK293 ctr inactive.
COc1ccc(CNC(=O)COC(=O)c2ccccn2)cc1 was read as KCNQ2 block inactive and KCNQ2 pot 0.49.
Screening Clc1cccc(-c2nc(NCCCN3CCOCC3)c3ccccc3n2)c1 returned KCNQ2 block inactive.
Screening Cc1cc(-c2nnc(CCC(=O)N3CCN(Cc4cccnc4)CC3)o2)c(C)o1 returned KCNQ2 block inactive.
Screening CCCn1c(CCc2ccccc2)n[nH]c1=S returned KCNQ2 block inactive and KCNQ2 pot 0.98.
NC(=O)c1ccccc1NC(=O)c1ccc2c(c1)OCO2 was read as KCNQ2 block inactive.
Screening O=C(CSc1nnc(-c2cccnc2)n1Cc1ccco1)c1ccc(Br)cc1 returned KCNQ2 block inactive, Kir21 confirm 67.5%* and HEK293 ctr 72.5%*.
Fc1ccccc1CNCCC(Cc1ccccc1)c1ccc2c(c1)OCO2 (configuration not stated) was read as KCNQ2 block inactive, Kir21 confirm 39.5%* and HEK293 ctr 77.0%*.
COc1cc2ncnc(NCCc3ccccc3)c2cc1OC was read as KCNQ2 block inactive, KCNQ2 pot 5.42*, Kir21 confirm inactive, HEK293 ctr 131.0%*, CHO-K1 ctr 10.9*, KCNQ1 sel pot -9.1, KCNQ2 pot confirm -8.2 and Kir21 spec -20.6.
Screening Cc1ccccc1Cn1c(=N)n(CC(O)c2ccco2)c2ccccc21 (configuration not stated) returned KCNQ2 block inactive, Kir21 confirm 63.5%* and HEK293 ctr inactive.
